From PubChem BioAssay (NCI)
The panel holds about 79,000 compounds, 15% with a hit somewhere; the sample as a whole holds those more often. Cut-off read from the data, not from the text of the source: active = growth inhibition above about 70%; inactive = the rest.

Tests used:
[1] = NCI Yeast Anticancer Drug Screen. Data for the rad50 strain (AID 155);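 note: 0% = growth of vehicle-only cultures of the same strain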; details: S. cerevisiae rad50 strain growth inhibition; at 50.0 µM; hits give high values
Method in brief: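 Growth of the mutant yeast was measured after compound exposure and referenced to vehicle-treated cultures.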

[2] = NCI Yeast Anticancer Drug Screen. Data for the mec2-1 strain (AID 157); details: S. cerevisiae mec2-1 strain, at 50.0 µM, hits give high values
Method in brief: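 Readout is yeast growth inhibition, normalised to vehicle-treated controls, in the mec2-1 strain exposed to compound.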

[3] = NCI Yeast Anticancer Drug Screen. Data for the sgs1 mgt1 strain (AID 161);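 note: 0% = growth of cultures given vehicle only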; details: S. cerevisiae sgs1 mgt1 strain, at 50.0 µM, hits give high values
Method in brief: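 Compounds are added to genetically altered yeast, and growth is compared with cultures given vehicle alone to give percent inhibition.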

[4] = NCI Yeast Anticancer Drug Screen. Data for the cln2 rad14 strain (AID 165);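 note: 0% = growth equal to vehicle treated cultures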; details: S. cerevisiae cln2 rad14 strain, at 50.0 µM, hits give high values
Method in brief: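 Relative to vehicle controls, growth inhibition of compound-treated cln2 rad14 yeast was recorded.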

[5] = NCI Yeast Anticancer Drug Screen. Data for the bub3 strain (AID 167); details: S. cerevisiae bub3 mutant strain, at 50.0 µM, hits give high values
Method in brief: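 Whole-cell yeast assay. The mutant strain was incubated with compounds, and growth inhibition was determined by comparison with vehicle-treated cells.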

[6] = NCI Yeast Anticancer Drug Screen. Data for the mlh1 rad18 strain (AID 175); details: S. cerevisiae mlh1 rad18 strain growth inhibition; at 50.0 µM; hits give high values
Method in brief: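 Test agents were incubated with a yeast strain of defined genotype (DNA damage repair defect). Inhibition of growth was derived by comparison with vehicle-exposed cultures.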

Measured: growth inhibition

CC(C)Cn1cnc2c(Cl)nc3ccccc3c21
inactive: [1] -38.5% | [2] 20.4% | [3] 23.4% | [4] 0.25% | [5] 33.5% | [6] -11.8%

CC(=O)OCC12C(OC(C)=O)C(=O)C3C(OC(C)=O)C14OC3(C)COC(=O)c1cccnc1C(C)C(C)C(=O)OC(C(OC(C)=O)C2OC(C)=O)C4(C)O (stereo unspecified)
inactive: [1] -24.6% | [2] -31.4% | [3] -24.1% | [4] 7.85% | [5] -16.1% | [6] -85%

CC(=O)NNc1nc(C)c(C(/C=C/c2cccc([N+](=O)[O-])c2)=N/NC(=S)NN)s1
inactive: [1] 5.85% | [2] -5% | [3] 2.2% | [4] 4.35% | [5] 12.4% | [6] 12.1%

C=CCCCCCCCCC(=O)NCC1CC1
inactive: [1] -10.8% | [2] -7.1% | [3] 2.5% | [4] -44.8% | [5] -27.9% | [6] -4.75%

C/C=C/C=N/NS(=O)(=O)c1ccc(C)cc1
inactive: [1] 11.3% | [2] 17.8% | [3] -4.1% | [4] -45.4% | [5] -1% | [6] -12.4%

Cc1cc2oc3ccccc3c(=O)c2c(C)c1Cl
inactive: [1] -18.1% | [2] 5.1% | [3] -9.65% | [4] -3.1% | [5] 10.4% | [6] -3.6%

Cc1ccc(S(=O)(=O)N(C)C(C(=O)O)c2ccccc2)cc1 (stereo unspecified)
inactive: [1] 22.4% | [2] -1.35% | [3] 7.15% | [4] -20.6% | [5] -7.8% | [6] 3%

COc1cc(=O)[nH]c(-c2ccccc2)c1OC
inactive: [1] -3.55% | [2] 3.95% | [3] 9% | [4] -5.05% | [5] 7.7% | [6] 0.05%

Oc1ccc2ccccc2c1C(c1cccc2ccccc12)N1CCCCC1 (stereo unspecified)
inactive: [1] 16.1% | [2] 1.4% | [3] 9.7% | [4] 3.2% | [5] 16.1% | [6] 53.8%

O=C1CCC(c2nc3ccccc3[nH]2)N1Cc1cccs1 (stereo unspecified)
inactive: [1] -29.4% | [2] -37.1% | [3] -10.2% | [4] -21.9% | [5] -6.85% | [6] -8.55%

O=C(O)c1cc(C(=O)O)cc(N2C(=O)c3ccccc3C2=O)c1
inactive: [1] 1.45% | [2] -30.4% | [3] -22.4% | [4] 39.3% | [5] -6.1% | [6] 0.5%

CC(=O)OCC/C=C\CCCOC(C)=O
inactive: [1] 5.55% | [2] -2.7% | [3] -3% | [4] -1.75% | [5] 8.3% | [6] 3.65%

O=C(O)C1CCCCC1C(=O)NCc1ccco1 (stereo unspecified)
inactive: [1] 5.25% | [2] 4.55% | [3] 4.05% | [4] 3.7% | [5] 25.4% | [6] 0.05%

Cc1ccc(S(=O)(=O)NC(Cc2ccc(O)cc2)C(=O)O)cc1 (stereo unspecified)
inactive: [1] 1.5% | [2] -8.4% | [3] 5.25% | [4] -57.2% | [5] 12.6% | [6] 35.5%

CCOC(=O)NC(Nc1ccc(S(=O)(=O)Nc2ncccn2)cc1)(C(=O)OCC)C(F)(F)F (stereo unspecified)
inactive: [1] -0.55% | [2] -19.4% | [3] 10.9% | [4] 32.1% | [5] 16.9% | [6] 2.2%

CCOC(=O)/C(C#N)=C/C=C1C=CN(C)C=C1
inactive: [1] 8.95% | [2] -4.4% | [3] -1.4% | [4] -30.9% | [5] 0.1% | [6] -10.1%

C#CCC1(C(=O)OCC)C(=O)c2ccccc2N(C)C1=O (stereo unspecified)
inactive: [1] 16.9% | [2] 1.55% | [3] 31.1% | [4] 11.4% | [5] 14% | [6] 6.95%

O=c1[nH]cc(SSc2c[nH]c(=O)[nH]c2=O)c(=O)[nH]1
inactive: [1] 13.4% | [2] 15.7% | [3] 4.2% | [4] -25.3% | [5] 29.9% | [6] 12.9%

CCCCC(CC)C1OCCS1 (stereo unspecified)
inactive: [1] 5.95% | [2] -24.4% | [3] -4.3% | [4] 1.9% | [5] -17% | [6] -10%

Cc1ccc(S(=O)(=O)CC(=O)CC(=O)C(=O)Nc2ccc(C)cc2C)cc1
inactive: [1] 2.15% | [2] -9.2% | [3] -21.1% | [4] 2% | [5] -8.55% | [6] 12.8%

CC(=O)C1=CN(C)c2ccccc2S1
inactive: [1] 29.6% | [2] 1.75% | [3] 12.2% | [4] -2.55% | [5] -12.8% | [6] 6.15%

COC(=O)c1nc(N)nc(C(=O)OC)c1C(=O)c1cccs1
inactive: [1] -2.55% | [2] -9.05% | [3] -28.9% | [4] -24.8% | [5] -43% | [6] -20.9%

COc1ccccc1NC(=O)C1=C(C)NC(C)=C(C(=O)Nc2ccccc2OC)C1C1=CC=COC1
inactive: [1] -30.4% | [2] -12.8% | [3] -25.9% | [4] -1.1% | [5] 13.1% | [6] -15.5%

C=CCOC(=O)Nc1cc(Cl)ccc1C
inactive: [1] 3.9% | [2] 1.2% | [3] -8.5% | [4] -9.25% | [5] -1.55% | [6] -9.8%

O=S(=O)(O)c1cc[n+]([O-])cc1
inactive: [1] 1.6% | [2] 12.7% | [3] -2.8% | [4] 32.5% | [5] 11.8% | [6] -8.65%

C/C=C/C(C/C=C(\C)CO[Si](C)(C)C(C)(C)C)O[Si](C)(C)C(C)(C)C (stereo unspecified)
inactive: [1] 1.1% | [2] -14.5% | [3] -6.45% | [4] -8.45% | [5] 4.9% | [6] 2.95%

Brc1cncc(Br)c1
inactive: [1] 31.9% | [2] -9.35% | [3] -13.3% | [4] -2.1% | [5] -12.2% | [6] 1.4%

CCCCCCCCCCC1OC(C)C(C)O1 (stereo unspecified)
inactive: [1] 0.4% | [2] -13.1% | [3] -7.3% | [4] -25.1% | [5] -5.5% | [6] 13.2%

CCCCCCCCCCCCCC/C=N/Nc1ccc([N+](=O)[O-])cc1[N+](=O)[O-]
inactive: [1] 21.3% | [2] 24% | [3] 13.5% | [4] 6.25% | [5] -2% | [6] 22.8%

CCOC(=O)NC(CCl)NC(=O)OCC
inactive: [1] -11.7% | [2] -5.6% | [3] -2.05% | [4] -77% | [5] 6.4% | [6] -35.5%

CCN(CC)C(=O)c1ccc(C(C)C)cc1
inactive: [1] 20.4% | [2] 14.8% | [3] 27.9% | [4] 6.6% | [5] 18.3% | [6] 25.8%

CO[C@H]1CC2CC1C1C3=C(NC21)C1(O)C[C@H]2CN(CC3)C1C[C@@H]2C(C)CO (stereo partly specified)
inactive: [1] -3.6% | [2] 9.9% | [3] 2.75% | [4] -0.15% | [5] 1.45% | [6] -23.6%

CC(=O)O[C@H]1CC[C@@]2(C)C(=CC(=O)[C@H]3[C@@H]4CC[C@H]([C@H](C)CCCC(C)C)[C@@]4(C)CC[C@@H]32)C1
inactive: [1] 10.8% | [2] 19.1% | [3] 39% | [4] 36% | [5] 5.9% | [6] 46%

N#CCCN(CCC#N)c1ccc(/C=C2\CC(O)(c3ccccc3)N(c3ccc(Cl)cc3)C2=O)cc1 (stereo unspecified)
inactive: [1] -15.8% | [2] 0.35% | [3] -23.7% | [4] 11.3% | [5] -6.3% | [6] -22.4%

CCOC(=O)/C=C\n1c(=O)cc(C)c2ccccc21
inactive: [1] 8.85% | [2] 23.7% | [3] 7.45% | [4] 18.4% | [5] -2.75% | [6] -1.15%

Cc1ccc(-c2cc(-c3ccco3)nc(N)n2)o1
inactive: [1] -23.9% | [2] -9.1% | [3] 10.6% | [4] 4.3% | [5] 5.45% | [6] 1.75%

COC(=O)CC1(C(=O)OC)OC(=O)c2ccccc2N1C (stereo unspecified)
inactive: [1] 8.2% | [2] 12% | [3] 19.9% | [4] -24.6% | [5] -8.35% | [6] 12.3%

O=C1OC(/C=C/c2ccccc2)C(=O)C1=O (stereo unspecified)
inactive: [1] -4% | [2] -4.55% | [3] -3.9% | [4] 25.4% | [5] -9.75% | [6] -9.95%

CCOC(=O)c1cc(=O)[nH]c2ccc(OC)cc12
inactive: [1] 17.2% | [2] 22.2% | [3] 2.25% | [4] 35.6% | [5] 11.6% | [6] 7.05%

Cc1cc(Cl)ccc1N1C(=O)C(=O)C(c2nc3ccccc3s2)C(=O)C1=O
inactive: [1] -4.1% | [2] 13.7% | [3] 17.9% | [4] -6.1% | [5] 2.2% | [6] 12.5%

Nc1cc2c(C3OC(CO)C(O)C3O)[nH]nc2c(=S)[nH]1 (stereo unspecified)
inactive: [1] 40.8% | [2] 7.05% | [3] 15.5% | [4] 20.4% | [5] 8.15% | [6] 24.1%
